# Screening data from PubChem BioAssay.
# In the library only some 3% were active in any assay of this set; here they are far more common.
# TWEAK-Fn14 inh: inhibitors of TWEAK-Fn14 signaling, primary screen, luciferase reporter cells, uHTS; TWEAK-stimulated Fn14 reporter cells, luciferase luminescence, 8 h; inhibition, % at 10 µM; 360,000 tested, 2% active; in the data active = inhibition above about 50%
# TRPM1 prom inh: inhibitors of MITF-dependent TRPM1 promoter reporter, primary screen, cell-based, SK-MEL-5, single point, luciferase; SK-MEL-5 TRPM1 promoter luciferase, 24 h; inhibition, % at 12.5 µM; 330,000 tested, 0.83% active; AID 488899, 2010;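 active = mean inhibition across replicates of 60% or more, whatever share of single replicates reaches that level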
# MITF act: activators of MITF-driven TRPM1 promoter reporter, primary screen, cell-based, SK-MEL-5, luciferase, single point; SK-MEL-5 TRPM1-promoter luciferase, 24 h; % of positive control, neutral wells = 0; activation, % at 12.5 µM; 300,000 tested, 0.75% active; AID 588334, 2011;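 active = mean activation of at least 80% with every replicate also reaching 80%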;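 note: 0% = neutral control wells and 100% = parthenolide positive control wells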
# LMP1 NFkB inh: EBV LMP1-driven NF-kappaB luciferase reporter inhibitors, primary screen, cell-based, luminescence, single point. LMP1-induced NF-kappaB luciferase reporter cells. inhibition, % at 12.5 µM. 350,000 tested, 0.69% active. AID 504558, 2011; in the data active = inhibition above about 41%;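 note: 0% = neutral control wells and 100% = reference inhibitor control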
# TROY NFkB inh: inhibitors of TROY-driven NF-kB signaling, primary screen, Q293 LMP1-TROYcd cells, NF-kB luciferase, uHTS; Q293 LMP1-TROYcd NF-kB luciferase reporter, 4 h; inhibition, % at 10 µM; AID 1347056, 2019; 360,000 tested, 0.98% active;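 active = compounds whose plate-normalised and pattern-corrected inhibition of the luciferase reporter signal at the single screening dose is 50% or more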
# LGR2 antag: inhibitors of bursicon-induced LGR2 CRE-luciferase signal, primary screen, cell-based, HEK293, CRE-luciferase reporter, bursicon stimulation. Drosophila bursicon receptor LGR2 (rickets). bursicon-stimulated, 4 h. inhibition, % at 9.99 µM. 380,000 tested, 0.35% active. AID 720647, 2013;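 active = drop in luminescence signal, shown as inhibition above about 50% in the replicate tests, limit read from the data, passing the limit was not always enough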;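 note: agonist challenge used bursicon conditioned medium at about half maximal strength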
# Active calls of the source: *; ? = inconclusive; · = not tested or not shown.
SMILES,TWEAK-Fn14 inh,TRPM1 prom inh,MITF act,LMP1 NFkB inh,TROY NFkB inh,LGR2 antag
Clc1cccc(-c2cc3nc4c(c(N5CCN(c6cnccn6)CC5)n3n2)CCCC4)c1,61*,-46,47,-48,26,·
O=C(CCN1CCCCC1)N[C@H]1CC[C@@H](CCn2cc(-c3ccccc3)nn2)O[C@H]1CO,·,·,·,·,·,-22
Cc1csc(CNc2ncnc3ccc(-c4cccnc4)cc23)c1,21,2,-5,-5,29,-7
CC(C)c1cn(CC[C@H]2CC[C@@H](NC(=O)c3cccc(F)c3)[C@H](CO)O2)nn1,·,·,·,·,·,11
CC(C)CN(C(=O)COc1ccc2ccc(=O)oc2c1)C1CCS(=O)(=O)C1 (stereo unspecified),61*,-2,4,4,-12,3
CCSc1nc(-c2ccc(OC)cc2)cc(-c2ccccc2)c1C#N,-12,10,-11,4,-54,·
CCOC(=O)c1ccc(-c2ccc(/C=N/NC(=O)CN(c3ccccc3Br)S(C)(=O)=O)o2)cc1,67*,-24,20,-58,-4,-60
CCCNC(=O)Nc1ccc2c(c1)OC[C@@H](C)N(C(=O)CC)C[C@@H](C)[C@H](OC)CN(C)C2=O,·,·,·,·,·,-28
Cc1cc(N2CCOCC2)n2nc(C)c(-c3ccc(Cl)cc3)c2n1,-2,-15,15,-12,-1,-12
O=C(Nc1ccc2c(c1)OCCO2)c1c(F)cccc1F,-5,-90,102*,-19,-45,-41
Cc1noc(C)c1S(=O)(=O)Nc1ccc2c(c1)C(=O)N([C@@H](C)CO)C[C@@H](C)[C@H](CN(C)C(=O)Nc1ccccc1)OCCCC[C@@H](C)O2,·,·,·,·,·,15
O=C(CCCc1ccccc1)Nc1cccc(C(=O)O)c1,-4,70*,-68,46*,-15,82*
CCCN1C[C@@H](C)[C@@H](OC)CN(C)C(=O)c2cc(NC(=O)Nc3c(C)noc3C)ccc2OC[C@@H]1C,·,·,·,·,·,7
C[C@@H]1CCCCO[C@H](CN(C)C(=O)C2CCCCC2)[C@H](C)CN([C@H](C)CO)C(=O)c2cc(N(C)C)ccc2O1,·,·,·,·,·,2
Cc1cc(C)nc(SCc2csc(-c3ccccc3)n2)n1,-7,-113,113*,-19,-21,-18
Cc1ccc(/C=C/C(=O)c2c(C)nc3ccccn23)cc1,52*,-10,·,-17,-35,·
CN(C)CC(O)c1ccc(C=Cc2ccc(Cl)cc2)cc1 (stereo unspecified),-100,78*,-78,-66,-27,?
CCCCC(=O)Nc1cc(C(=O)NCCc2ccccc2)ccc1Cl,2,-119,126*,-32,-70,-51
COc1ccc2nnc(-c3ccc(C(F)(F)F)cc3)n2n1,61*,12,-13,5,-12,-1
O=C(C(=O)N(Cc1ccccc1)Cc1ccccc1)c1c(-c2ccccc2)[nH]c2ccccc12,52*,13,-16,-3,17,11
CCOC(=O)C1(Cc2cccc(OC)c2)CCCN(C(=O)c2ccc(OC)o2)C1 (stereo unspecified),98*,-86,88*,-29,-96,-56
CCN1CCN(Cc2ccc(NC(=O)c3cc(NC(=O)c4ccc5n[nH]nc5c4)cc(OC)c3)cc2C(F)(F)F)CC1,8,2,0,-18,4,5
Cc1ccc(C2=N/C(=C\N(C)C)C(=O)O2)cc1,-25,-91,94*,-11,-20,·
Cc1nn(-c2cccc(C(=O)O)c2)c(C)c1[N+](=O)[O-],3,-4,1,3,2,8
C[C@@H]1CN([C@H](C)CO)C(=O)c2cccc(NC(=O)Nc3ccc4c(c3)OCO4)c2O[C@@H]1CN(C)Cc1ccc(C(=O)Nc2ccccc2N)cc1,·,·,·,·,·,1
SMILES,TWEAK-Fn14 inh,TRPM1 prom inh,MITF act,LMP1 NFkB inh,TROY NFkB inh,LGR2 antag
C=CCn1c(SCC(=O)N2CC(=O)Nc3ccccc32)nc2scc(-c3cccs3)c2c1=O,52*,17,-14,14,10,·
CCOC(=O)Cc1csc(/N=C/c2c(O)n(-c3ccc(C)c(C)c3)c(=O)c3ccccc23)n1,6,66*,-65,1,-30,6
O=C(Nc1cccc([N+](=O)[O-])c1)c1cc2ccccc2cc1O,83*,53,-54,23,12,-23
CCNC(=O)[C@@H]1[C@@H](CO)[C@@H]2Cn3c(ccc(-c4ccc(OC)cc4)c3=O)[C@H]1N2S(C)(=O)=O,·,·,·,·,·,-6
O=C(Nc1ccc2c(c1)OCCO2)c1ccccc1F,53*,-3,·,28,8,·
Cc1noc(C)c1S(=O)(=O)Nc1ccc2c(c1)CC(=O)N([C@@H](C)CO)C[C@@H](C)[C@H](CN(C)Cc1ccc(C(=O)Nc3ccccc3N)cc1)O2,·,·,·,·,·,-4
Cc1cc(C)nc(SCc2csc(N)n2)n1,-11,-12,10,0,-10,9
O=C(Cc1cccs1)Nc1cccc(-c2nc3cc4ccccc4cc3[nH]2)c1,74*,-68,79,-66,57*,5
COc1ccccc1C#Cc1ccc2c(c1)O[C@@H](CN(C)Cc1ccccc1)[C@H](C)CN([C@@H](C)CO)S2(=O)=O,·,·,·,·,·,-47
Cc1[nH]c2ccccc2c1C(=O)C(C)OC(=O)c1ccccc1NCCO (stereo unspecified),53*,2,0,-11,31,-3
CN(C(=O)COc1ncnc2ccccc12)C1CCCCC1,21,1,-2,1,13,8
CN1c2ccc(-c3ccccc3F)cc2[C@H]2[C@H](CCN2S(=O)(=O)c2ccc(F)cc2)[C@H]1CO,·,·,·,·,·,1
Cc1cc(N2CCCCC2)n2ncc(-c3ccc(Cl)cc3)c2n1,74*,-55,52,-61,70*,·
CCOc1ccc(Oc2cc(NC(=O)c3ccco3)cc([N+](=O)[O-])c2)cc1,-1,-2,2,9,-32,-8
COc1ccc(OC)c(NC(=O)COC(=O)c2c3c(nc4ccccc24)CCCC3)c1,55*,-11,9,31,29,71*
COc1ccc(CN([C@H](CO)CC(C)C)S(=O)(=O)N(Cc2ccccc2)[C@H](CO)CC(C)C)cc1,22,1,-5,3,25,?
COCC(=O)Nc1ccc2c(c1)OC[C@@H](C)N(Cc1ccccc1F)C[C@H](C)[C@@H](OC)CN(C)C2=O,·,·,·,·,·,5
NS(=O)(=O)c1c(Sc2ccccc2C(=O)O)ccc2ccccc12,54*,4,·,-12,-9,-55
O=C(Nc1ccc(F)cc1F)c1cncc(Br)c1,10,11,-6,0,-11,13
CN(C)C(=O)c1ccc(-c2cccc(-c3nc(C(=O)N(C)C)cc4c3[C@H](CCO)N([S@@](=O)C(C)(C)C)C4)c2)cc1,·,·,·,·,·,17
COc1cccc(CN2C(=O)C(C)N(C(=O)c3c(F)cccc3F)c3ccccc32)c1 (stereo unspecified),74*,7,-11,18,38,6
CC[C@@]1(c2ccccc2OC)C(=O)N(C(=O)OC)N1C(=O)OC,19,12,-12,-4,10,·
